# Source: the supplement of paper PMC9254222
# Whole data set: some 1,100 compounds, median “Wnt reporter firefly/Renilla luciferase ratio relative to plate median” near 1.1, cut for the highest 2% near 1.6. The sample as a whole holds a higher share of the highest values than the screen did.
# Test system: HEK293T (UBE3A T485A transfected, BAR Wnt reporter)
# Test: Wnt reporter firefly/Renilla luciferase ratio relative to plate median (fold (linear ratio)); higher = more Wnt/beta-catenin reporter activation
# Settings: 24 h
# Summary of the method: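 Using Fugene 6, HEK293T cells in white 384-well plates (4500 cells/well; DMEM, 10% FBS, 37°C, 5% CO2) were transfected with a BAR firefly luciferase Wnt reporter, TK-Renilla and an expression plasmid. After four hours, robots dosed the chemicals at 0.01–100 uM, and a Dual-Glo luciferase readout followed 24 h later. Per-plate median-centred firefly/Renilla ratios gave Wnt activity, while per-plate median-centred raw Renilla signals gave cell health. Four biological replicates were averaged.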
SMILES,Wnt reporter firefly/Renilla luciferase ratio (concentration: 0.01 uM),Wnt reporter firefly/Renilla luciferase ratio (concentration: 0.1 uM),Wnt reporter firefly/Renilla luciferase ratio (concentration: 1 uM),Wnt reporter firefly/Renilla luciferase ratio (concentration: 10 uM),Wnt reporter firefly/Renilla luciferase ratio (concentration: 100 uM)
CNC(=O)CSP(=S)(OC)OC [Dimethoate],0.95,0.993,1.02,1.02,1.1
"O=[N+]([O-])c1ccc(Cl)c(Cl)c1 [3,4-Dichloronitrobenzene]",,1.21,1.14,1.29,1.54
CCCCN(CCCC)SN(C)C(=O)Oc1cccc2c1OC(C)(C)C2 [Carbosulfan],,1.07,1.13,1.07,1.28
O=C(Nc1ccccc1)Nc1ccnc(Cl)c1 [Forchlorfenuron],1.1,1.16,0.957,0.694,
"Clc1ccc(Cl)c(Cl)c1 [1,2,4-Trichlorobenzene]",,0.911,0.886,1.04,1.57
CC(C)Oc1cccc(NC(=O)c2ccccc2C(F)(F)F)c1 [Flutolanil],0.682,0.79,1.01,0.768,0.559
Nc1c(Cl)cc([N+](=O)[O-])cc1Cl [Dicloran],1.85,1.64,0.962,1.29,0.345
O=C(O)C(F)(F)C(F)(F)C(F)(F)C(F)(F)C(F)(F)C(F)(F)C(F)(F)C(F)(F)C(F)(F)C(F)(F)F [Perfluoroundecanoic acid],,1.11,0.936,0.954,0.68
CC(C)Nc1nc(Cl)nc(NC(C)C)n1 [Propazine],1.55,1.1,1.01,1.03,1.11
CCCCC(CC)COC(=O)c1ccccc1C(=O)O (stereo unspecified),1.04,0.861,1.04,0.979,0.821
C[C@]12C=CC3=C4CCC(=O)C=C4CC[C@H]3[C@@H]1CC[C@@H]2O [17beta-Trenbolone],,1.08,1.18,0.938,0.146
COP(=S)(OC)Oc1ccc([N+](=O)[O-])cc1 [Methyl parathion],1.23,1.05,1.21,1.02,0.89
Cc1c(COC(=O)[C@H]2[C@@H](/C=C(\Cl)C(F)(F)F)C2(C)C)cccc1-c1ccccc1 [Bifenthrin],0.843,1.35,1.11,0.982,0.325
CNC(=O)ON=C(C)SC [Methomyl],0.847,1.08,1.03,0.996,1.19
COC(=O)N(C(=O)N1CO[C@@]2(C(=O)OC)Cc3cc(Cl)ccc3C2=N1)c1ccc(OC(F)(F)F)cc1 [Indoxacarb],0.92,0.96,1.2,0.895,0.242
CC(COc1ccc(Oc2ccccc2)cc1)Oc1ccccn1 (stereo unspecified) [Pyriproxyfen],1.12,0.977,1.04,1.03,0.55
O=S(=O)([O-])C(F)(F)C(F)(F)C(F)(F)C(F)(F)F.[K+],,1.15,1.04,1.23,1.73
"Cc1cccc([N+](=O)[O-])c1C [1,2-Dimethyl-3-nitrobenzene]",,0.993,0.898,0.848,1.57
"Nc1ccc(Cl)cc1N [4-Chloro-1,2-diaminobenzene]",,1.1,1.03,0.852,
CC(C)(C)OOC(=O)c1ccccc1 [tert-Butyl perbenzoate],,1.06,0.994,1.24,0.688
COS(C)(=O)=O [Methyl methanesulfonate],,0.999,0.797,1.14,1.24

SMILES,Wnt reporter firefly/Renilla luciferase ratio (concentration: 0.01 uM),Wnt reporter firefly/Renilla luciferase ratio (concentration: 0.1 uM),Wnt reporter firefly/Renilla luciferase ratio (concentration: 1 uM),Wnt reporter firefly/Renilla luciferase ratio (concentration: 10 uM),Wnt reporter firefly/Renilla luciferase ratio (concentration: 100 uM)
O=C(O)C(F)(F)C(F)(F)C(F)(F)C(F)(F)C(F)(F)C(F)(F)C(F)(F)C(F)(F)C(F)(F)F,,0.93,1.14,1.04,1.19
"N#CC(Br)(Br)C(N)=O [2,2-Dibromo-3-nitrilopropionamide]",,1.26,1.24,1.3,1.23
O=P(O)(O)CCCl [Ethephon],0.756,1.23,1.18,0.988,1.19
CC(Oc1cccc(Cl)c1)C(=O)O (stereo unspecified) [Cloprop],1.31,1.51,1.12,1.28,1.45
O=C(O)C(F)(F)C(F)(F)C(F)(F)C(F)(F)C(F)(F)C(F)(F)C(F)(F)F,1.29,1.71,1.19,1.41,1.46
COc1cnc(OC)n2nc(NS(=O)(=O)c3c(OCC(F)F)cccc3C(F)(F)F)nc12 [Penoxsulam],1.12,1.09,1.29,1.38,1.75
CCOC1Oc2ccc(OS(C)(=O)=O)cc2C1(C)C (stereo unspecified) [Ethofumesate],1.05,0.973,1.03,1.14,1.86
CCON=C(CC)C1=C(O)CC(c2c(C)cc(C)cc2C)CC1=O (stereo unspecified) [Tralkoxydim],1.14,1.54,1.03,1.05,0.67
c1ccc(-c2ccccc2)cc1 [Biphenyl],,1.39,1.01,1.25,1.46
CN1COCN(Cc2cnc(Cl)s2)C1=N[N+](=O)[O-] [Thiamethoxam],1.14,1.19,1.01,0.971,1.2
"Oc1ccc(Cl)cc1Cl [2,4-Dichlorophenol]",,1.06,1.15,1.36,1.47
"Oc1cc(Cl)c(Cl)cc1Cl [2,4,5-Trichlorophenol]",,1.12,0.917,0.962,
CCC(C)n1c(=O)[nH]c(C)c(Br)c1=O (stereo not drawn) [Bromacil],0.919,1,0.995,0.904,0.896
CNC(=S)[S-].O.O.O.[Na+] [Metam-sodium hydrate],0.905,0.921,0.977,1.06,1.1
CC(C)C1(C)N=C(c2ncccc2C(=O)O)NC1=O (stereo unspecified) [Imazapyr],1.14,1.29,1.04,1.09,1.24
Nc1ccc2ccccc2c1 [2-Naphthylamine],,0.991,0.869,0.998,0.629
CC(C)N1C(=O)c2ccccc2NS1(=O)=O [Bentazone],1.46,0.947,0.964,0.949,0.329
"Cc1ccc(N)c(N)c1 [3,4-Diaminotoluene]",,1.18,1.26,1.2,
CC(C)CCCCCCCOC(=O)c1ccccc1C(=O)OCCCCCCCC(C)C,,0.955,1.04,1.1,1.9
c1ccc(C2CO2)cc1 (stereo not drawn) [Styrene oxide],,1.23,0.89,1.19,1.71
CCCCOC(=O)c1ccccc1C(=O)OCCCC [Dibutyl phthalate],0.897,0.942,0.947,1.05,0.275

SMILES,Wnt reporter firefly/Renilla luciferase ratio (concentration: 0.01 uM),Wnt reporter firefly/Renilla luciferase ratio (concentration: 0.1 uM),Wnt reporter firefly/Renilla luciferase ratio (concentration: 1 uM),Wnt reporter firefly/Renilla luciferase ratio (concentration: 10 uM),Wnt reporter firefly/Renilla luciferase ratio (concentration: 100 uM)
C#CCC1=C(C)C(OC(=O)C2C(C=C(C)C)C2(C)C)CC1=O (stereo unspecified) [Prallethrin],0.931,0.996,1.04,1.05,0.276
COP(=S)(OC)SCN1C(=O)c2ccccc2C1=O [Phosmet],,1.07,0.925,1.47,1.65
COS(=O)(=O)[O-].Cn1c(-c2ccccc2)cc(-c2ccccc2)[n+]1C [Difenzoquat metilsulfate],0.771,0.813,1.1,0.847,0.425
CCCCCCOC(=O)c1ccccc1C(=O)OCCCCCC [Dihexyl phthalate],,1.05,0.965,1.29,0.728
CCc1cccc(CC)c1N(COC)C(=O)CCl [Alachlor],0.923,0.977,0.938,0.799,0.366
CC(C)(C)C(O)(CCc1ccc(Cl)cc1)Cn1cncn1 (stereo unspecified) [Tebuconazole],,1.04,0.915,0.972,0.461
COP(=O)(OC)OC=C(Cl)Cl [Dichlorvos],1.2,1.67,1.4,1.34,1.21
CCCCC(CC)COC(=O)c1ccccc1C(=O)OCC(CC)CCCC (stereo unspecified) [Di(2-ethylhexyl) phthalate],0.948,0.902,1.01,1.09,0.42
CCC(=NOC/C=C/Cl)C1=C(O)CC(C2CCOCC2)CC1=O (stereo unspecified) [Tepraloxydim],0.655,0.79,1.12,1.08,1.18
"N=C(Nc1ccccc1)Nc1ccccc1 [1,3-Diphenylguanidine]",,1.06,1.28,0.977,1.02
CCCCCCCCCC(CC)c1ccc(S(=O)(=O)O)cc1.OCCN(CCO)CCO (stereo unspecified) [Dodecylbenzene sulfonate triethanolamine(1:1)],,1.13,1.29,1.13,1.01
CN1C2CC(OC(=O)C(CO)c3ccccc3)CC1C1OC12 (stereo unspecified) [Scopolamine],1.61,1.56,1.15,1.24,1.26
O=S(=O)([O-])C(F)(F)C(F)(F)C(F)(F)C(F)(F)C(F)(F)C(F)(F)C(F)(F)C(F)(F)F.[K+],,1.12,1.24,1.39,0.833
Cc1cc(N=Nc2ccccc2C)ccc1N [2-Amino-5-azotoluene],,1.18,0.968,1.06,0.582
O=[N+]([O-])C(Br)(CO)CO [Bronopol],,1.17,1.15,1.07,
CCCC1COC(Cn2cncn2)(c2ccc(Cl)cc2Cl)O1 (stereo unspecified) [Propiconazole],0.957,1.03,1.17,0.78,
CNC(=O)ON=C(SC)C(=O)N(C)C [Oxamyl],1.55,1.22,1.11,1.43,0.291
CCOP(=O)(NC(C)C)Oc1ccc(SC)c(C)c1 (stereo unspecified) [Fenamiphos],0.946,0.758,0.93,0.83,0.243
Nc1ccc(Cl)cc1 [4-Chloroaniline],,1.15,1.08,0.914,0.367
CCNc1nc(NC(C)C)nc(SC)n1 [Ametryn],0.686,0.725,0.813,1.29,0.791
CCOP(=S)(OCC)SCn1c(=O)oc2cc(Cl)ccc21 [Phosalone],1.62,1.45,1.27,1.03,0.607
